In PubChem BioAssay AID1851 (National Center for Advancing Translational Sciences (NCATS), 2009):
About 2,600 (16%) of roughly 16,000 compounds were called active. Roughly 20% stayed inconclusive and do not appear here. Calls follow the shape of the dose curve; as a rule, active = well fitted curve in the direction sought with a large enough effect; inconclusive = small, poorly fitted or top-dose-only effect, or effect the other way; inactive = no such curve, though single readings can be large or run the other way. These entries were drawn from the full list.

Molecular target: Cytochrome P450 2D6 (Homo sapiens) (UniProt P10635)
Sequence (P10635 whole entry, looked up): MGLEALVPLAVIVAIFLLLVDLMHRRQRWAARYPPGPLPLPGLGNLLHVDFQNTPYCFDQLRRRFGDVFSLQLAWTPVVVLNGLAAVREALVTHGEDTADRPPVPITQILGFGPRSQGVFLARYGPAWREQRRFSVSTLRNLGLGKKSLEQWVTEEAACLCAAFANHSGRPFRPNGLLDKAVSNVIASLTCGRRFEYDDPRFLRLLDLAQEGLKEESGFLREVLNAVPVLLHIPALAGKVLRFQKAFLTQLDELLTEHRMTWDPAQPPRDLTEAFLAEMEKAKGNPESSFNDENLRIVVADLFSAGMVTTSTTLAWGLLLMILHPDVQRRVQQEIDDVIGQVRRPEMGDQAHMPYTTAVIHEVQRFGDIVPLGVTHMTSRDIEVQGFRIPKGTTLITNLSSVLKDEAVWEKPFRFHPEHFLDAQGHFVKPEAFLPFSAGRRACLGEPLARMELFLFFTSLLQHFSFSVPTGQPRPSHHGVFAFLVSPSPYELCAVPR
Assay: Cytochrome panel assay with activity outcomes
Conditions: recombinant CYP, pro-luciferin dealkylation, luminescence, p450-cyp2d6; series mostly up to 57.1 µM; activity, negative = inhibition: at the top concentration
% is scaled to controls: 0 for no effect and ±100 for the full control effect.

activity, negative = inhibition, inactive:
COCCNc1cc(-c2c(C)noc2C)ncn1 7.09%
O=c1c(-c2cccc(Cl)c2)nc2cncnc2n1C1CC1 -3.44%
CN(C)c1ncc2nc(-c3ccc(F)cc3)c(=O)n(CCc3ccccc3)c2n1 0.289%
Cc1cccc(Nc2ccccc2C(=O)OCC(=O)NCc2ccco2)c1C -14%
CC(=O)Nc1ccc2c(c1)C(=Nc1ccc(C(=O)O)cc1)c1ccccc1-2 13% [at 11.4 µM]
C[C@@H]1C[C@H](C)CN(S(=O)(=O)c2cc(Cl)c(Oc3ccc([N+](=O)[O-])cc3Cl)c(Cl)c2)C1 2.46% [at 11.4 µM]
C=C(C)C(=O)N1CC2(CC(c3cccc(NC(=O)c4ccccc4)c3)=NO2)C[C@@H]1C(N)=O (stereo partly drawn) -3.06%
COc1ccc(-n2c(-c3cnccn3)n[nH]c2=S)cc1 -9.31%
COCCSc1nnc(NC(=O)C(C)(C)C)s1 17.8%
Cc1nc2cnc(N(C)C)nc2n(CCC#N)c1=O 1%
COC(=O)c1nn(-c2cccc(C(F)(F)F)c2)c(=O)cc1Sc1ccccn1 7.99%
CCCCSc1ccc2nc(-c3ccc(C#N)cc3)cn2c1 -24.5%
COc1ccccc1-n1c(SCC(=O)N2CCCC2)nc2cccnc21 5.52%
CN1CCN(c2ncc3nc(-c4cc(F)cc(F)c4)c(=O)n(C4CC4)c3n2)CC1 -3.22%
CSc1nc(C)c(CCOC(=O)c2cccc(C)c2)c(=O)[nH]1 -2.28%
CCn1c(O)c(/C=N/N=C2CCCC2)c2ccc(C3=NNC(=O)CC3)cc21 7.62%
O=C(N/C(=C\c1cccnc1)C(=O)N1CCOCC1)c1cccc(Br)c1 5.99%
O=C(c1cccc(F)c1)N1CCC2(CCCN(c3ccccc3)C2)CC1 -3.85%
O=C(O)CC[C@@H](NC(=O)c1ccccc1C(=O)O)C(=O)O 0.18%
CC(=O)N(/N=C/c1cccc(C)c1)c1nc(-c2ccc(Br)cc2)cs1 22.1%
COc1cc(/C=C(\C#N)C(=O)c2ccc(O)c(O)c2)cc(I)c1O -8.81%
C[n+]1ccc(/C=C/c2ccc(Br)cc2)cc1 -25.3%
COc1ccc(CNC(=O)c2cnc(C)cn2)cc1 5.7%
CCOc1ncnc2c1oc1nc(CC(C)C)c3c(c12)CC(C)(C)OC3 -20.9%
O=S(=O)(c1ccccc1)N1CCC2(CC1)CN(Cc1nccs1)C2 1.8%
O=C(CCCN1C(=O)C2C3C=CC(C3)C2C1=O)N1CCN(c2ccccc2)CC1 (stereo not drawn) 0.827%
CCOC(OCC)P(=O)(O)CCCNCc1ccc(Cl)c(Cl)c1 8.85%
c1ccc(-c2c3ccccc3nc3[nH]c4ccccc4c23)cc1 -3.6%
COc1ccc(NC(=O)N2CCCC3(CCN(C(=O)c4cnccn4)CC3)C2)cc1 4.29%
COc1ccccc1OCCn1cc(C(=O)c2ccco2)c2ccccc21 -27.9%
COc1ccccc1-c1nccc(NC2CCNCC2)n1 -3.43%
O=C(NCc1cn(-c2ccccc2)nc1-c1ccccc1)c1cc([N+](=O)[O-])cc([N+](=O)[O-])c1 -2.14%
CCn1c(SCC(=O)OC)nnc1C1CCCCC1 -1.44%
C(=Nc1cnc2ccccc2c1)c1ccc2ccccc2n1 1.16% [at 11.4 µM]
CCCCCCCC/C=C\CCCCCCCC(=O)NCCc1ccc(O)c(O)c1 -17.6%
CCOC(=O)c1c(-c2ccccc2)nc2ccc(Cl)cn12 -16.8%
Nc1nc(-c2ccc3ccccc3c2)cc(-c2cc(-c3ccc4ccccc4c3)nc(N)n2)n1 1.49% [at 11.4 µM]
O=C1C[C@H]2C(=O)[C@@H]1[C@@H](C(=O)O)[C@H]2C(=O)O 11.5% [at 11.4 µM]
CCc1nnc(NC(=O)c2cc(-c3ccccc3)nn2-c2ccccc2)s1 -15.9%
COc1cc(C)nc(N2CCCC(C(=O)Nc3cc(Cl)ccc3OC)C2)n1 (stereo not drawn) -2.34%
C=CCn1c(Cc2ccc(OC)cc2)nnc1SCC(=O)c1cccc([N+](=O)[O-])c1 -4.53%
CCC(=O)Nc1ccccc1C(=O)OCC(=O)c1ccccc1 -24.5%
CS(=O)(=O)N1CCC[C@@]2(CCN(C(=O)Nc3cccc(F)c3)C2)C1 5.14%
C#CCCCO/N=C1/C[C@@H](O)[C@@H](O)[C@@H]2[C@@H]3C(=O)N(C4CCCCC4)C(=O)[C@H]3CC[C@@H]12 13% [at 11.4 µM]
CCOC(=O)c1sc(=N)n(-c2ccc(OC)cc2)c1C -6.61%
CCN(CC)CCN1C(=O)c2cccc3cc(N)cc(c23)C1=O -3.81% [at 11.4 µM]
Fc1cccc(Cl)c1CSc1ncn[nH]1 7.01%
COc1ccc(C[C@@H]2c3cc(OC)c(OC)cc3CC[N@+]2(C)CCC(=O)OCCCCCOC(=O)CC[N@@+]2(C)CCc3cc(OC)c(OC)cc3[C@H]2Cc2ccc(OC)c(OC)c2)cc1OC -15.6% [at 25.6 µM]
CC(=O)Nc1ccc(S(=O)(=O)c2ccc(N)cc2)cc1 -1.48%
CN(C)c1ccc(NC(=O)c2cccc(N3C(=O)C4C5C=CC(C5)C4C3=O)c2)cc1 (stereo not drawn) -1.14%
COc1ccc(NC(=O)CSC2=NC(=O)CC(C)=N2)cc1 -4.11%
COc1ccc(C(=O)N2CCC[C@@]3(CCN(Cc4cc(C(F)(F)F)cc(C(F)(F)F)c4)C3)C2)cc1 -10.6%
N=C(N)C(N=Nc1ccccc1)C(=N)N (stereo not drawn) -0.561% [at 11.4 µM]
Cn1c(=O)c2[nH]c(CCCCC(=O)O)nc2n(C)c1=O -13.7% [at 11.4 µM]
CCCn1c(-c2ccccc2)nc2c(=O)n(C)c(=O)[nH]c21 19.4%
CC(CCc1ccccc1)NS(=O)(=O)c1ccccc1 (stereo not drawn) -24%
O=c1c(-c2cc(F)cc(F)c2)nc2cnc(N3CCNCC3)nc2n1C1CC1 -10.9%
CC1=NNC(=S)NCCCN2CCN(CCCNC(=S)NN=C(C)C=NNC(=S)NCCCN3CCN(CCCNC(=S)NN=C1)CC3)CC2 -0.261% [at 11.4 µM]
CCC/C=C(\CCC)C(NS(=O)(=O)c1cccc2cccnc12)c1ccc(C(=O)OC)cc1 (stereo not drawn) -12%
COc1ccc(NC(=O)CSc2ccc3c4c(cccc24)C(=O)c2ccccc2-3)cc1 -17.2%
Cc1nn(CCc2n[nH]c(=S)n2-c2ccc(F)c(Cl)c2)c(C)c1[N+](=O)[O-] -1.51%
O=c1cnc2cnc(Nc3ccccc3)nc2n1C1CC1 3.9%
Cc1cccc(C(=O)O/N=C(\N)c2cccc([N+](=O)[O-])c2)c1 1.21%
Cc1cccc(CNc2ccnc(-c3ccc(C(=O)N(C)C)cc3)n2)c1 -6.1%
COc1cc(/C=C\c2ccc(OC)cc2OC)cc(OC)c1 4.63%
COc1nc(Cl)nc(Cl)c1Cl (tested in a mixture with another compound) 10.4% [at 11.4 µM]
CO[C@@H]1COC(=O)[C@H]2CCCN2C(=O)[C@@H](C)COC(=O)CCC[C@H]1C 12% [at 11.4 µM]
CC(=O)Nc1ccc(NC(=O)C2CCN(S(=O)(=O)c3cccc4nonc34)CC2)cc1 -5.83%
CC(C)NC(=O)c1ccccc1NC(=O)/C=C/c1ccc([N+](=O)[O-])cc1 2.09%
Cc1ccc(/C=N/NC(=O)Cn2nccc2C)o1 -1.83%
O=c1c(-c2ccccc2)nc2cnc(N3CCOCC3)nc2n1C1CC1 -10.2%
O=[N+]([O-])c1ccc(/C=N/Nc2cc(Cl)nc(-c3ccccc3)n2)cc1 1.15%
Cc1sc(NC(=O)C(C)C)c(C(=O)Nc2ccccc2)c1C -25.2%
O=C1[C@H]2[C@H]3[C@H](O)[C@H](O)C/C(=N/OC[C@@H](O)COCc4ccco4)[C@@H]3CC[C@@H]2C(=O)N1C1CCCCC1 7.51% [at 11.4 µM]
CC1=CC(=C2C(=O)c3ccccc3C2=O)C=C(C)N1Cc1ccco1 17.1%
CCOC(=O)c1c(C)oc2c1cc(O)c1ccccc12 -3.41%
N#Cc1cccc(NC(=O)N2CC[C@@]3(CCCNC3)C2)c1 -13.4%
CCCCCC(=O)Nc1cc2[nH]c(=O)cc(COC)c2cc1C -4.3%
CCCCS(=O)(=O)NC1=NCN(Cc2ccco2)CN1 -3.88%
CCSC(N)=Nc1ccc(C(F)(F)F)cc1 -20.9%
NN(CC(=O)O)CC(=O)O -0.968% [at 11.4 µM]
CN1CCCN(C)C1c1cc([N+](=O)[O-])ccc1O -9.66% [at 11.4 µM]

AC50, active:
CCOC(=O)c1nnn(-c2nc(OC)nc(N3CCCCC3)n2)c1-c1ccccc1 17.8 µM
C/C(CCc1ccc2c(c1)OCO2)=N\N=C1\NC(=O)CC(C(=O)Nc2ccccc2)S1 (stereo not drawn) 8.91 µM
c1nc(N2CCNCC2)c2cc(-c3ccc4c(c3)OCO4)ccc2n1 2.51 µM
O=C(c1cnccn1)N1CCC[C@@]2(CCN(C(c3ccccc3)c3ccccc3)C2)C1 10 µM
Cc1ccc(OCCCN2C(=O)C(=O)c3cccc(C)c32)cc1 14.1 µM
Cc1ccc(NC(=S)N2CCN(C3CCCCC3)CC2)cc1 14.1 µM
COc1ccc(CNC(=O)C2CC(c3cccc([N+](=O)[O-])c3)=NO2)cc1 (stereo not drawn) 5.01 µM
c1ccc(CNc2nc(-c3ccc4c(c3)OCO4)nc3ccccc23)cc1 12.6 µM
CN1CCC(=C2c3ccccc3CCc3sccc32)CC1 1.26 µM
O=C(/C=C/c1cccc(Cl)c1)Nc1ccncc1 7.94 µM
Cc1ccccc1OCC(O)Cn1c2ccccc2c2ccccc21 (stereo not drawn) 0.891 µM
CC1(C)N=C(N)N=C(N)N1CCCCc1ccccc1 3.16 µM
Cc1cccc(CNc2ncncc2-c2ccccc2C(F)(F)F)c1 12.6 µM
CC(C(=O)NCc1ccc2c(c1)OCO2)N1c2cccc3cccc(c23)S1(=O)=O (stereo not drawn) 10 µM
O=S(=O)(c1ccccc1)N1CCC2(CCCN(c3ncccn3)C2)CC1 12.6 µM
CN(C(=O)c1cnc(N2CCN(c3ncccn3)CC2)c2ccccc12)c1ccc(Cl)cc1 12.6 µM
N=c1n(CCN2CCOCC2)c2ccccc2n1CC(=O)c1ccc(Cl)c(Cl)c1 2 µM
COc1ccccc1-c1nc(N(C)C)c2ccccc2n1 3.16 µM
FC(F)(F)c1ccccc1-c1ccc2ncnc(NCc3cccnc3)c2c1 1.58 µM
Clc1ccccc1-c1ccc2ncnc(NCCN3CCOCC3)c2c1 10 µM
CC(=O)NCCNc1ncnc2ccc(-c3ccc4c(c3)OCO4)cc12 10 µM
